Experimental data from PubChem BioAssay (NCI).
Compounds without any hit were thinned out: in the full panel of roughly 83,000, 20% have a hit.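 Assay: single dose, 48 h. Readout: percent growth (0 = no net growth; negative = cell death). Active: <10.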 Active and inactive are the calls of the source.

Key:
Test in all cases: NCI-60 one-dose screen, 48 h (100 = growth as untreated, 0 = no growth, -100 = all killed)
Conditions in all cases: 10 µM unless noted
[1] = system: MOLT-4 leukemia
[2] = system: SR leukemia
[3] = system: RPMI-8226 leukemia
[4] = system: OVCAR-8 ovarian
[5] = system: OVCAR-5 ovarian
[6] = system: OVCAR-4 ovarian
[7] = system: SK-OV-3 ovarian
[8] = system: IGROV1 ovarian
[9] = system: OVCAR-3 ovarian
[10] = system: HS 578T breast
[11] = system: NCI/ADR-RES ovarian
[12] = system: T-47D breast
[13] = system: BT-549 breast
[14] = system: MDA-MB-435 melanoma
[15] = system: SW-620 colon
[16] = system: MCF7 breast
[17] = system: HCT-116 colon
[18] = system: HCC-2998 colon
[19] = system: KM12 colon

Measured: growth

COC(C(=O)[C@@H](O)[C@@H](C)O)[C@@H]1Cc2cc3cc(O[C@H]4C[C@@H](O[C@H]5C[C@@H](O)[C@H](O)C(C)O5)[C@H](O)C(C)O4)c(C)c(O)c3c(O)c2C(=O)[C@H]1O[C@H]1C[C@@H](O[C@H]2C[C@@H](O[C@H]3C[C@@H](O)[C@@H](O)C(C)O3)[C@@H](O)C(C)O2)[C@H](O)C(C)O1 (some centres not stated)
inactive: [1] 23.9% | [2] 14.3% | [5] 13.7% | [6] 25.2% | [7] 25.5% | [8] 18.2% | [10] 14.5% | [11] 85.5% | [15] 22.2%
active: [3] 9.15% | [4] 2.92% | [9] 4.91% | [12] -1.75% | [13] -27.2% | [14] -37.2% | [16] 0.0061% | [17] 2.29% | [18] -5.17% | [19] 4.05%

CC[C@H](C)[C@H](NC(=O)c1cccn1C)C(=O)N(C)[C@H](C[C@@H](OC(C)=O)c1nc(C(=O)N[C@@H](Cc2ccccc2)C[C@H](C)C(=O)OC)cs1)C(C)C
active: [9] -3.92% | [11] 7.66% | [13] -27% | [14] -18.2% | [17] -3.74%
inactive: [1] 16.2% | [2] 14.4% | [3] 18.6% | [4] 15.6% | [5] 43.5% | [6] 46.9% | [7] 10.8% | [8] 23% | [10] 27% | [12] 64% | [15] 26.2% | [16] 15% | [18] 18.4% | [19] 10%

CC(=O)ONc1ccc([N+](=O)[O-])c(C(F)(F)F)c1
inactive: [1] 96.4% | [2] 103% | [3] 93.9% | [4] 109% | [5] 103% | [6] 98.2% | [7] 94.7% | [8] 107% | [9] 104% | [10] 90.7% | [11] 101% | [12] 77.1% | [13] 92.9% | [14] 105% | [15] 102% | [16] 93.6% | [17] 100% | [18] 108% | [19] 101%

C=C1C(=O)O[C@H]2[C@H]1CC/C(COC(=O)C(=O)c1cn(Cc3ccccc3)c3ccccc13)=C\CC[C@@]1(C)O[C@@H]21
inactive: [7] 86.9%
active: [1] -17.3% | [2] 4.96% | [3] -36.2% | [4] -2.2% | [5] -32.6% | [6] 7.79% | [8] -85.5% | [9] -82.7% | [10] 5.95% | [11] -1.18% | [12] -7.91% | [13] -77.4% | [14] -76.6% | [15] -84.8% | [16] -68.7% | [17] -81.5% | [18] -85.4% | [19] -89.7%

O=NN1CCCc2cccc(O)c21
active: [2] 1.91%
inactive: [1] 51.8% | [3] 44.5% | [4] 24% | [5] 115% | [6] 63.7% | [7] 38.8% | [8] 44.4% | [9] 49.6% | [10] 46.3% | [11] 32.5% | [12] 77.2% | [13] 54.2% | [14] 52.1% | [15] 44.1% | [16] 27.2% | [17] 21.7% | [18] 55.7% | [19] 68.4%

C[n+]1c(/C=C/c2ccc(N(CCCl)CCCl)cc2)sc2ccccc21
inactive: [1] 36.8% | [2] 19.7% | [3] 27.5% | [4] 30% | [5] 103% | [6] 72.9% | [7] 55.1% | [8] 75% | [9] 25.5% | [10] 98.8% | [11] 102% | [12] 16.8% | [13] 64.3% | [14] 76.1% | [15] 23.1% | [16] 27.3% | [17] 48.4% | [19] 74.8%

COc1cc(C=C2c3ccccc3C(=O)c3ccccc32)ccc1OCCCCOc1cc2c(cc1OC)C(=O)N1CCCC1C=N2 (configuration not stated)
active: [1] -53.2% | [2] -84.7% | [3] -10% | [4] -30.4% | [5] -61.3% | [6] -41.1% | [7] -52.4% | [8] -85% | [9] -75.2% | [10] -25.9% | [11] 6.1% | [12] -30% | [13] -40.2% | [14] -57.6% | [15] -84.4% | [16] -77.1% | [17] -85.3% | [18] -94.4% | [19] -85.7%

COC(=O)[C@@H](C)C[C@H](Cc1ccccc1)NC(=O)c1nc([C@@H](C[C@H](C(C)C)N(C)C(=O)[C@@H](NC(=O)[C@H]2CC(=O)CCN2C)C(C)C)OC(C)=O)sc1C(C)C
active: [3] -3.35% | [4] 8.46% | [9] -15.6% | [10] 9.66% | [13] -10.6% | [14] -43.4% | [17] 5.82% | [19] 6.01%
inactive: [1] 15% | [2] 10.9% | [5] 35.5% | [6] 45.8% | [7] 29.1% | [8] 14.4% | [11] 54.3% | [12] 82.9% | [15] 24.2% | [16] 24.6% | [18] 24.6%

Oc1c(O)c(Cl)c(Cl)c(Cl)c1Cl
active: [4] -4.12% | [8] -33.3% | [9] -11.7%
inactive: [1] 31.1% | [2] 24.3% | [3] 25.1% | [5] 77.7% | [6] 15.8% | [7] 64% | [10] 34.8% | [11] 11.7% | [12] 15.1% | [13] 52.5% | [14] 30.8% | [15] 28% | [16] 13.5% | [17] 16.4% | [18] 72.8% | [19] 30.4%

COc1cccc(/C=C/[N+](=O)[O-])c1
active: [2] -21.6% | [3] -21.2% | [14] -25.3% | [16] -11.2% | [17] -60.9% | [18] -87.9%
inactive: [1] 50.4% | [4] 79.6% | [5] 92.8% | [6] 104% | [7] 94.4% | [8] 55.8% | [9] 75.2% | [10] 95% | [11] 92.6% | [12] 41.7% | [13] 29.5% | [15] 77.5% | [19] 15.6%

CC[S][Hg][Cl]
inactive: [1] 109% | [2] 98.1% | [3] 114% | [4] 102% | [5] 116% | [6] 122% | [7] 110% | [8] 112% | [9] 109% | [10] 106% | [11] 106% | [12] 122% | [13] 111% | [14] 98.7% | [15] 106% | [16] 93.3% | [17] 106% | [18] 111% | [19] 107%

O=C(CC1(O)C(=O)Nc2ccc(Br)cc21)c1ccc(C(=O)NCC2CCC3(CC2)OOC2(CCCCC2)OO3)cc1 (configuration not stated)
active: [1] -29.4% | [2] -38.7% | [3] -27.4% | [9] 8.92% | [15] -12.5%
inactive: [4] 41.7% | [5] 95.8% | [6] 48.7% | [7] 70.6% | [8] 14.8% | [10] 62.9% | [11] 64.6% | [12] 14.7% | [13] 63.6% | [14] 36.1% | [16] 32.5% | [17] 38.9% | [18] 99.7% | [19] 31.6%

ClCCN(CCCl)c1ccc(/C=N/Nc2ncnc3nc[nH]c23)cc1
active: [2] 6.32%
inactive: [1] 26.3% | [3] 91.9% | [4] 80% | [5] 124% | [6] 80.3% | [7] 82.6% | [8] 28.3% | [9] 98.5% | [10] 151% | [11] 98.4% | [12] 59.8% | [13] 95% | [14] 79.9% | [15] 77.6% | [16] 42.5% | [17] 78.4% | [19] 96.6%

COC(=O)[C@@H](C)C[C@H](Cc1ccccc1)NC(=O)c1csc(CC[C@H](C(C)C)N(C)C(=O)[C@@H](NC(=O)[C@H]2CCCCN2C)C(C)C)n1
inactive: [1] 14.4% | [2] 15.9% | [3] 19.8% | [4] 20.6% | [5] 54% | [6] 53.2% | [7] 37.7% | [8] 32.4% | [10] 33.2% | [11] 53.1% | [12] 56.8% | [15] 30.6% | [16] 20.3% | [18] 24.5% | [19] 16.2%
active: [9] -5.55% | [13] 7.17% | [14] -48.6% | [17] 3.72%

CCC[CH2][Sn]([CH2]CCC)([CH2]CCC)[O]c1ccc(Cl)cc1Cl
active: [1] -6.07% | [2] -30.4% | [3] -9.16% | [4] -48.1% | [5] -66.3% | [6] -100% | [7] -97.5% | [8] -66.9% | [9] -100% | [10] -10.3% | [11] -84.6% | [12] -84% | [13] -81.7% | [14] -60.7% | [15] -92.9% | [16] -93% | [17] -79.9% | [18] -95.4% | [19] -94.2%

COC(=O)[C@@]1(C)CC[C@]2(C)CC[C@]3(C)C4=CC(=O)c5c(cc(O)c(O)c5C)[C@]4(C)CC[C@@]3(C)[C@@H]2C1
inactive: [1] 18.3% | [2] 51.2% | [3] 27% | [4] 60.4% | [5] 119% | [6] 47.4% | [7] 58.3% | [8] 50.8% | [9] 47.9% | [10] 79.5% | [11] 63.4% | [12] 54.1% | [13] 82.1% | [14] 58.5% | [15] 60.3% | [16] 41.9% | [17] 31.3% | [18] 76.7% | [19] 50.4%
